In PubChem BioAssay AID1159580 (chemical genetic matrix, 2015):
Where “and” joins values, the source holds several entries; their conditions need not be identical. Identical values can stand only once. Out of some 5,500 compounds screened, about 2,000 (36%) were called active. Not shown: some 18% with an inconclusive outcome. Cut-off read from the data, not from the text of the source: active = normalized growth mostly below about 0.91 (no sharp cut-off); inconclusive = no clear call, values can overlap the other calls; inactive = mostly above about 0.92. The list shows a part of the results.

Assay: chemical genetic growth profiling, strain panel (AID 1159580);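 note: tested at 20 µM; growth read once vehicle control cultures reached saturation at 30 °C; 1 = growth at the plate median or of vehicle wells; lower values mean less growth of the strain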
Settings: growth OD
[1] = S. cerevisiae deletion strains, locus YAL013W, strain DEP1, stronger effect = lower value
[2] = S. cerevisiae deletion strains, locus YBR229C, strain ROT2, stronger effect = lower value
[3] = S. cerevisiae deletion strains, locus YDL101C, strain DUN1, stronger effect = lower value
[4] = S. cerevisiae deletion strains, locus YDR150W, strain NUM1, stronger effect = lower value
[5] = S. cerevisiae deletion strains, locus YEL061C, strain CIN8, stronger effect = lower value
[6] = S. cerevisiae deletion strains, locus YGR078C, strain PAC10, stronger effect = lower value
[7] = S. cerevisiae deletion strains, locus YHR030C, strain SLT2, stronger effect = lower value
[8] = S. cerevisiae deletion strains, locus YJR043C, strain POL32, stronger effect = lower value
[9] = S. cerevisiae deletion strains, locus YJR075W, strain HOC1, stronger effect = lower value
[10] = S. cerevisiae deletion strains, locus YKL190W, strain CNB1, stronger effect = lower value
[11] = S. cerevisiae deletion strains, locus YLR039C, strain RIC1, stronger effect = lower value
[12] = S. cerevisiae deletion strains, locus YLR262C, strain YPT6, stronger effect = lower value
[13] = S. cerevisiae deletion strains, locus YMR307W, strain GAS1, stronger effect = lower value
[14] = S. cerevisiae deletion strains, locus YNL322C, strain KRE1, stronger effect = lower value
[15] = S. cerevisiae deletion strains, locus YPL055C, strain LGE1, stronger effect = lower value
[16] = S. cerevisiae deletion strains, locus YPL241C, strain CIN2, stronger effect = lower value

Measured: normalized growth

O=C(COc1ccc2c(c1)OCO2)N1CCN(c2ncc(C(F)(F)F)cc2Cl)CC1
active: [7] 0.55 | S. cerevisiae deletion strains, locus YLR085C, strain ARP6, stronger effect = lower value 0.7
inactive: [1] 0.993 | [2] 1 | S. cerevisiae deletion strains, locus YCL061C, strain MRC1, stronger effect = lower value 0.983 | [3] 1.03 | [4] 0.997 | [5] 0.948 | [6] 0.996 | S. cerevisiae deletion strains, locus YHR087W, strain rtc3, stronger effect = lower value 0.977 | S. cerevisiae deletion strains, locus YJL187C, strain SWE1, stronger effect = lower value 1 | [8] 1.03 | [9] 0.984 | [10] 0.963 | [11] 0.876 | S. cerevisiae deletion strains, locus YLR058C, strain SHM2 (second series), stronger effect = lower value 0.998 | [12] 0.885 | S. cerevisiae deletion strains, locus YML094W, strain GIM5, stronger effect = lower value 0.964 | S. cerevisiae deletion strains, locus YMR219W, strain ESC1, stronger effect = lower value 0.994 | S. cerevisiae deletion strains, locus YMR263W, strain SAP30, stronger effect = lower value 1.01 | [13] 0.791 | S. cerevisiae deletion strains, locus YNL153C, strain GIM3, stronger effect = lower value 0.978 | S. cerevisiae deletion strains, locus YNL298W, strain CLA4 (second series), stronger effect = lower value 0.944 | [14] 0.987 | S. cerevisiae deletion strains, locus YNR030W, strain Alg12, stronger effect = lower value 0.92 | S. cerevisiae deletion strains, locus YOL006C, strain TOP1, stronger effect = lower value 0.999 | [15] 1.03 | [16] 1.06 | S. cerevisiae deletion strains, locus YPR135W, strain CTF4, stronger effect = lower value 0.802 | S. cerevisiae strains, strain wild type, stronger effect = lower value 0.985

O=C(COc1ccc(Cl)cc1)N1CCN(Cc2ccc3c(c2)OCO3)CC1
active: S. cerevisiae deletion strains, locus YDR502C, strain sam2, stronger effect = lower value 0.908 | S. cerevisiae deletion strains, locus YGR135W, strain pre9, stronger effect = lower value 0.825 | S. cerevisiae deletion strains, locus YMR223W, strain ubp8, stronger effect = lower value 0.898 | S. cerevisiae deletion strains, locus YNL307C, strain MCK1, stronger effect = lower value 0.9 | S. cerevisiae deletion strains, locus YOR184W, strain ser1, stronger effect = lower value 0.845
inactive: [1] 0.989 | S. cerevisiae deletion strains, locus YBR021W, strain FUR4, stronger effect = lower value 0.977 | [2] 0.98 | S. cerevisiae deletion strains, locus YCL029C, strain bik1, stronger effect = lower value 0.979 | S. cerevisiae deletion strains, locus YDL035C, strain GPR1, stronger effect = lower value 0.93 | S. cerevisiae deletion strains, locus YDL074C, strain BRE1, stronger effect = lower value 1 | [3] 0.985 | S. cerevisiae deletion strains, locus YDL134C, strain PPH21, stronger effect = lower value 0.958 | S. cerevisiae deletion strains, locus YDL185W, strain tfp1, stronger effect = lower value 0.962 | S. cerevisiae deletion strains, locus YDL192W, strain arf1, stronger effect = lower value 0.945 | S. cerevisiae deletion strains, locus YDR101C, strain arx1, stronger effect = lower value 1.01 | [4] 0.976 | S. cerevisiae deletion strains, locus YDR162C, strain NBP2, stronger effect = lower value 0.918 | S. cerevisiae deletion strains, locus YDR318W, strain mcm21, stronger effect = lower value 0.921 | S. cerevisiae deletion strains, locus YDR388W, stronger effect = lower value 0.972 | [5] 0.985 | S. cerevisiae deletion strains, locus YER110C, stronger effect = lower value 0.962 | S. cerevisiae deletion strains, locus YER155C, strain BEM2, stronger effect = lower value 1.02 | S. cerevisiae deletion strains, locus YER167W, strain BCK2, stronger effect = lower value 0.987 | S. cerevisiae deletion strains, locus YGL078C, strain dbp3, stronger effect = lower value 1 | S. cerevisiae deletion strains, locus YGL086W, strain mad1, stronger effect = lower value 0.973 | S. cerevisiae deletion strains, locus YGL248W, strain PDE1, stronger effect = lower value 0.983 | [6] 0.952 | S. cerevisiae deletion strains, locus YGR252W, strain gcn5, stronger effect = lower value 0.938 | [7] 0.954 and 0.981 | S. cerevisiae deletion strains, locus YHR079C, strain IRE1 (second series), stronger effect = lower value 0.977 | S. cerevisiae deletion strains, locus YHR079C, strain IRE1, stronger effect = lower value 0.972 | S. cerevisiae deletion strains, locus YHR094C, strain hxt1, stronger effect = lower value 0.978 | S. cerevisiae deletion strains, locus YHR129C, strain ARP1, stronger effect = lower value 0.977 | S. cerevisiae deletion strains, locus YHR200W, strain rpn10, stronger effect = lower value 0.976 | S. cerevisiae deletion strains, locus YIL066C, strain RNR3, stronger effect = lower value 0.887 | S. cerevisiae deletion strains, locus YIL073C, strain SPO22, stronger effect = lower value 0.827 | S. cerevisiae deletion strains, locus YIL125W, strain kgd1, stronger effect = lower value 1 | S. cerevisiae deletion strains, locus YIR030C, strain dcg1, stronger effect = lower value 0.973 | S. cerevisiae deletion strains, locus YJL134W, strain LCB3, stronger effect = lower value 0.977 | S. cerevisiae deletion strains, locus YJL168C, strain set2, stronger effect = lower value 0.98 | S. cerevisiae deletion strains, locus YJL187C, strain SWE1 (second series), stronger effect = lower value 0.932 | [8] 1.08 | S. cerevisiae deletion strains, locus YJR066W, strain TOR1, stronger effect = lower value 0.916 | [9] 0.943 | S. cerevisiae deletion strains, locus YKL009W, strain mrt4, stronger effect = lower value 0.987 | S. cerevisiae deletion strains, locus YKL068W, stronger effect = lower value 0.983 | S. cerevisiae deletion strains, locus YKL085W, strain MDH1 (second series), stronger effect = lower value 0.98 | S. cerevisiae deletion strains, locus YKL085W, strain MDH1, stronger effect = lower value 0.98 | [10] 0.976 | S. cerevisiae deletion strains, locus YKR001C, strain vps1, stronger effect = lower value 1.04 | [11] 0.738 | S. cerevisiae deletion strains, locus YLR058C, strain SHM2, stronger effect = lower value 0.962 | S. cerevisiae deletion strains, locus YLR102C, strain apc9, stronger effect = lower value 0.986 | S. cerevisiae deletion strains, locus YLR113W, strain HOG1, stronger effect = lower value 1 | [12] 0.668 | S. cerevisiae deletion strains, locus YLR268W, strain sec22, stronger effect = lower value 0.911 | S. cerevisiae deletion strains, locus YLR330W, strain CHS5, stronger effect = lower value 0.979 | S. cerevisiae deletion strains, locus YLR342W, strain FKS1 (second series), stronger effect = lower value 0.902 | S. cerevisiae deletion strains, locus YLR371W, strain rom2, stronger effect = lower value 0.985 | S. cerevisiae deletion strains, locus YLR418C, strain cdc73, stronger effect = lower value 0.864 | S. cerevisiae deletion strains, locus YML016C, strain PPZ1, stronger effect = lower value 0.97 | S. cerevisiae deletion strains, locus YML032C, strain rad52, stronger effect = lower value 0.952 | S. cerevisiae deletion strains, locus YML124C, strain tub3, stronger effect = lower value 0.998 | S. cerevisiae deletion strains, locus YMR078C, strain ctf18, stronger effect = lower value 0.971 | [13] 1.01 | S. cerevisiae deletion strains, locus YNL067W, strain RPL9B, stronger effect = lower value 0.957 | S. cerevisiae deletion strains, locus YNL183C, strain NPR1, stronger effect = lower value 0.918 | S. cerevisiae deletion strains, locus YNL233W, strain BNI4, stronger effect = lower value 0.941 | S. cerevisiae deletion strains, locus YNL250W, strain rad50, stronger effect = lower value 0.981 | S. cerevisiae deletion strains, locus YNL271C, strain bni1, stronger effect = lower value 0.988 | S. cerevisiae deletion strains, locus YNL298W, strain CLA4, stronger effect = lower value 0.983 | [14] 0.976 | S. cerevisiae deletion strains, locus YNR052C, strain pop2, stronger effect = lower value 0.943 | S. cerevisiae deletion strains, locus YOL012C, strain htz1 1.78 | S. cerevisiae deletion strains, locus YOL147C, strain pex11, stronger effect = lower value 0.962 | S. cerevisiae deletion strains, locus YOR061W, strain CKA2, stronger effect = lower value 0.971 | S. cerevisiae deletion strains, locus YOR069W, strain VPS5, stronger effect = lower value 0.973 | S. cerevisiae deletion strains, locus YOR136W, strain idh2, stronger effect = lower value 0.992 | S. cerevisiae deletion strains, locus YOR144C, strain elg1, stronger effect = lower value 0.993 | S. cerevisiae deletion strains, locus YOR231W, strain MKK1, stronger effect = lower value 0.999 | S. cerevisiae deletion strains, locus YOR316C, strain cot1, stronger effect = lower value 0.984 | [15] 0.998 | [16] 0.974 | S. cerevisiae deletion strains, locus YPL256C, strain CLN2, stronger effect = lower value 0.97 | S. cerevisiae deletion strains, locus YPR119W, strain clb2, stronger effect = lower value 0.989 | S. cerevisiae deletion strains, locus YPR141C, strain kar3, stronger effect = lower value 0.988 | S. cerevisiae deletion strains, locus YPR163C, strain tif3, stronger effect = lower value 0.955 | S. cerevisiae deletion strains, locus YPR167C, strain met16, stronger effect = lower value 0.987 | S. cerevisiae deletion strains, strain wtn01, stronger effect = lower value 0.905
0.773 (active) and 0.983 (inactive): S. cerevisiae deletion strains, locus YJL095W, strain BCK1, stronger effect = lower value
